The source of these data is ChEMBL document CHEMBL3988442, “University of Dundee, Small-Polar-MMV Screening Library” (2021).

Holding throughout (design): scale not given: direction of the effect not stated beside the values
Assay [1] deals with Protein translocase subunit SecA (Escherichia coli (strain K12)) (UniProt P10408). The assay is described as follows: Assay to Identify E. coli SecA ATPase Inhibitors. Type of assay: functional. The following applies: 30 µM.
The target of assay [2] is T1, Ubiquitin-activating enzyme e1, putative (Leishmania donovani (strain BPK282A1)) (UniProt E9BSI1).
T1 sequence (whole entry): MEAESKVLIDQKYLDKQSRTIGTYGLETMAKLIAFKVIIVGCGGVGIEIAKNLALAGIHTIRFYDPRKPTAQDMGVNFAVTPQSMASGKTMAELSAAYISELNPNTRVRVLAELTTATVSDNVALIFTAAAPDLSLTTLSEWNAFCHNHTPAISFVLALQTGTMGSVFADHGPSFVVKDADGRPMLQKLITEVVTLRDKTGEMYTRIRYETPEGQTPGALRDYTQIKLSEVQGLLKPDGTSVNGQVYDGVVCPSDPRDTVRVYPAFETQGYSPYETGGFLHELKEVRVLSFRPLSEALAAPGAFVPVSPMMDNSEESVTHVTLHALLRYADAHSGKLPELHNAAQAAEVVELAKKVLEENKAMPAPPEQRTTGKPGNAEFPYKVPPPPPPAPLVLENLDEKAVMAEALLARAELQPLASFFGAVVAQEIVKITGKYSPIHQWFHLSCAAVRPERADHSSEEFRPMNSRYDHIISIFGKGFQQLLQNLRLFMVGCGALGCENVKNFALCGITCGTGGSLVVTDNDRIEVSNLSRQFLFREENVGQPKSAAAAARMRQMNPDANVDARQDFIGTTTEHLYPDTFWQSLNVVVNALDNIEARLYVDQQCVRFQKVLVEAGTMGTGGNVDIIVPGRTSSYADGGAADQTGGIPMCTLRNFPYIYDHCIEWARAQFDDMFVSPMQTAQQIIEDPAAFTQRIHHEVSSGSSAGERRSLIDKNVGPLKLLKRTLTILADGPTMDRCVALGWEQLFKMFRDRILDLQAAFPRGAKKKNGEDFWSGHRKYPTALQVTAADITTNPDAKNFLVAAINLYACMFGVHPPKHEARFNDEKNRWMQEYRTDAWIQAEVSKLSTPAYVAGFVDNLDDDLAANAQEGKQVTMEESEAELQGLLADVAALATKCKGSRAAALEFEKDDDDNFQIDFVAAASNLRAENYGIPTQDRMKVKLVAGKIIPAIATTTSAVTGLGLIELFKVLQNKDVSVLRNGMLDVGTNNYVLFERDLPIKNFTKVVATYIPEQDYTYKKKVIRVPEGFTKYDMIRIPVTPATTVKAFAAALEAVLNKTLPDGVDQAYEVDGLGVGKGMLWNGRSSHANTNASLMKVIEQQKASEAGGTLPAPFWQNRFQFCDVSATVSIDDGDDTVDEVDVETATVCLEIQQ
The assay is described as follows: Leishmania donovani Ubiquitin Activating Enzyme (LdE1). Type of assay: functional. The following applies: 30 µM.

Assay [3] concerns the target AMP-activated protein kinase, AMPK (Homo sapiens) (UniProt P54646+O43741+P54619+Q9UGJ0+Q9Y478+Q13131+Q9UGI9). The assay can be described thus: AMP-dependent Kinase enzyme assay. An in vitro enzyme assay that detects ADP turnover that is directly proportional to AMPK activity. This uses naive AMPK that is activated during the assay with MK-8722. Type of assay: functional. The following applies: 30 µM.

Assay [4] deals with Sialic acid-binding Ig-like lectin 9 (Homo sapiens) (UniProt Q9Y336). The assay can be described thus: Hs-Siglec9 ALPHAscreen SOP 20170721. Particulars: 10 µM.
Chain of Sialic acid-binding Ig-like lectin 9 (Homo sapiens) (Q9Y336 whole entry): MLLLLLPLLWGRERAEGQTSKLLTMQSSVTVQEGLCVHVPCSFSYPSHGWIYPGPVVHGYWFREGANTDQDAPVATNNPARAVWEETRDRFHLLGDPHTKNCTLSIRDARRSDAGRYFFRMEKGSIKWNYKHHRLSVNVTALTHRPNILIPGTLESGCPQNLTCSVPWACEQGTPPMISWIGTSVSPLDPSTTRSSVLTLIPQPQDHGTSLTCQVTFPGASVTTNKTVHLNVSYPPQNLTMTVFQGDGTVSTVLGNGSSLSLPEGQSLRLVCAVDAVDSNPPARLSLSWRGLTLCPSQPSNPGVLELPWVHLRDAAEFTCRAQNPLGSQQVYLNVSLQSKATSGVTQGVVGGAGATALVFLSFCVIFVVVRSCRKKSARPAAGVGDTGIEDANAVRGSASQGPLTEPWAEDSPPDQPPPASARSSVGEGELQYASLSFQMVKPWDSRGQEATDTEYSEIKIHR
In assay [5] the test system is Trypanosoma cruzi. The assay is described as follows: Trypanosoma cruzi phosphomannomutase and mannose-1-phosphate guanylyltransferase assay. Type of assay: functional. Particulars: 10 µM.
Assay [6] has as its target T2, Arginase-2, mitochondrial (Homo sapiens) (UniProt P78540).
T2 sequence (whole entry): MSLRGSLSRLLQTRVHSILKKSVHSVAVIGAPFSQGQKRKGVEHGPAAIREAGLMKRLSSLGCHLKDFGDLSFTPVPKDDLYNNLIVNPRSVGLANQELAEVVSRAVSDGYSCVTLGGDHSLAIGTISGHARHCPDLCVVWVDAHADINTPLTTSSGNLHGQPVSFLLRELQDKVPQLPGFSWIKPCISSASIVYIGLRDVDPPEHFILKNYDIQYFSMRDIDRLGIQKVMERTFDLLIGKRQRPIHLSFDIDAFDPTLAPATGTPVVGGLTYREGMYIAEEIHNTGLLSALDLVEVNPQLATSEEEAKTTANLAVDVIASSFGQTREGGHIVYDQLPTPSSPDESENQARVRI
The assay is described as follows: in vitro enzyme assay to detect the production of urea directly proportional to the activity of Arginase II. Further: in the data most compounds retested in dose-response had high values. Type of assay: functional. Particulars: 33.3 µM.

Assay [7] addresses T3, Proteasome subunit beta (Trypanosoma cruzi) (UniProt O96673).
T3 sequence (whole entry): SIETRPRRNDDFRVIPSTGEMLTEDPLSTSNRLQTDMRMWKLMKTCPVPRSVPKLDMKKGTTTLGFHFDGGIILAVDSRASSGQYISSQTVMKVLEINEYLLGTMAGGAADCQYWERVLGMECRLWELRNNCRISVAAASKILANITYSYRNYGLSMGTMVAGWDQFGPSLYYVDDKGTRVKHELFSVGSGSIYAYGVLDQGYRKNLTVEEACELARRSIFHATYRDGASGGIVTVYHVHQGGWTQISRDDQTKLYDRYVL
The assay can be described thus: Trypanosoma cruzi proteasome chymotrypsin-like activity (TcProtChymo) assay. Further: in the data most compounds retested in dose-response had high values. Type of assay: functional. The following applies: 9.37 µM.

For assay [8], the species on record is Homo sapiens. The assay is described as follows: To identify inhibition of the IFN signalling (Jak-Stat) pathway via expression of an eGFP reporter gene under the control of an IFN-stimulated response element (ISRE) containing MxA promoter. Type of assay: functional. The following applies: 30 µM.
In assay [9] the target is T4, Tyrosyl-tRNA synthetase, putative (Trypanosoma cruzi (strain CL Brener)) (UniProt Q4DSP6).
T4 sequence (whole entry): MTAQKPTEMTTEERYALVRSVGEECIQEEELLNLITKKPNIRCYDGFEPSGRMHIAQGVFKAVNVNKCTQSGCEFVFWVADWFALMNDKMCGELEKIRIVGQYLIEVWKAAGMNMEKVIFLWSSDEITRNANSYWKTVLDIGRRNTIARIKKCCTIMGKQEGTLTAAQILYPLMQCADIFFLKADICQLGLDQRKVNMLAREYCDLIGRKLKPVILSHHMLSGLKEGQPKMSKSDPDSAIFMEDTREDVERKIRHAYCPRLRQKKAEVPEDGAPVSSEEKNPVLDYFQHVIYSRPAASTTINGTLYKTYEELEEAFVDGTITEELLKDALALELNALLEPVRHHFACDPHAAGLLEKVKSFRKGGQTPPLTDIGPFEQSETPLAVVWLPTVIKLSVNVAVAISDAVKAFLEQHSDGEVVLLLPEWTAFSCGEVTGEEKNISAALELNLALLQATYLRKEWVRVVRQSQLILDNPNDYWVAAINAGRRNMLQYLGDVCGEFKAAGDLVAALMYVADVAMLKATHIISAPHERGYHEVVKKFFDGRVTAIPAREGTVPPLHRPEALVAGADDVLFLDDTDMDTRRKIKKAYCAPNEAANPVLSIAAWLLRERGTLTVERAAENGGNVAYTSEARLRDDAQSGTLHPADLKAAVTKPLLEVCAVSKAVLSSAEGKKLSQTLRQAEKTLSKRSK
The assay can be described thus: Trypanosoma cruzi tyrosyl tRNA synthetase (TcYRS) _High Tyrosine SOP. Further: in the data most compounds retested in dose-response had high values. Type of assay: functional. The following applies: 30 µM.

Assay [10] has as its target T4, Tyrosyl-tRNA synthetase, putative (Trypanosoma cruzi (strain CL Brener)). The assay can be described thus: Trypanosoma cruzi tyrosyl tRNA synthetase (TcYRS) SOP. Type of assay: functional. Particulars: 30 µM.
Assay [11] has as its target Chromo domain-containing protein 1 (Saccharomyces cerevisiae (strain ATCC 204508 / S288c) (Baker's yeast)) (UniProt P32657). The assay can be described thus: ScCHD-1 Enzyme Inhibition Assay. Further: in the data most compounds retested in dose-response had high values. Type of assay: functional. The following applies: 30 µM.

For some of these results: Potency and affinity values are given separately.

Chain of Chromo domain-containing protein 1 (Saccharomyces cerevisiae (strain ATCC 204508 / S288c) (Baker's yeast)) (P32657 whole entry, the tested form may be a part): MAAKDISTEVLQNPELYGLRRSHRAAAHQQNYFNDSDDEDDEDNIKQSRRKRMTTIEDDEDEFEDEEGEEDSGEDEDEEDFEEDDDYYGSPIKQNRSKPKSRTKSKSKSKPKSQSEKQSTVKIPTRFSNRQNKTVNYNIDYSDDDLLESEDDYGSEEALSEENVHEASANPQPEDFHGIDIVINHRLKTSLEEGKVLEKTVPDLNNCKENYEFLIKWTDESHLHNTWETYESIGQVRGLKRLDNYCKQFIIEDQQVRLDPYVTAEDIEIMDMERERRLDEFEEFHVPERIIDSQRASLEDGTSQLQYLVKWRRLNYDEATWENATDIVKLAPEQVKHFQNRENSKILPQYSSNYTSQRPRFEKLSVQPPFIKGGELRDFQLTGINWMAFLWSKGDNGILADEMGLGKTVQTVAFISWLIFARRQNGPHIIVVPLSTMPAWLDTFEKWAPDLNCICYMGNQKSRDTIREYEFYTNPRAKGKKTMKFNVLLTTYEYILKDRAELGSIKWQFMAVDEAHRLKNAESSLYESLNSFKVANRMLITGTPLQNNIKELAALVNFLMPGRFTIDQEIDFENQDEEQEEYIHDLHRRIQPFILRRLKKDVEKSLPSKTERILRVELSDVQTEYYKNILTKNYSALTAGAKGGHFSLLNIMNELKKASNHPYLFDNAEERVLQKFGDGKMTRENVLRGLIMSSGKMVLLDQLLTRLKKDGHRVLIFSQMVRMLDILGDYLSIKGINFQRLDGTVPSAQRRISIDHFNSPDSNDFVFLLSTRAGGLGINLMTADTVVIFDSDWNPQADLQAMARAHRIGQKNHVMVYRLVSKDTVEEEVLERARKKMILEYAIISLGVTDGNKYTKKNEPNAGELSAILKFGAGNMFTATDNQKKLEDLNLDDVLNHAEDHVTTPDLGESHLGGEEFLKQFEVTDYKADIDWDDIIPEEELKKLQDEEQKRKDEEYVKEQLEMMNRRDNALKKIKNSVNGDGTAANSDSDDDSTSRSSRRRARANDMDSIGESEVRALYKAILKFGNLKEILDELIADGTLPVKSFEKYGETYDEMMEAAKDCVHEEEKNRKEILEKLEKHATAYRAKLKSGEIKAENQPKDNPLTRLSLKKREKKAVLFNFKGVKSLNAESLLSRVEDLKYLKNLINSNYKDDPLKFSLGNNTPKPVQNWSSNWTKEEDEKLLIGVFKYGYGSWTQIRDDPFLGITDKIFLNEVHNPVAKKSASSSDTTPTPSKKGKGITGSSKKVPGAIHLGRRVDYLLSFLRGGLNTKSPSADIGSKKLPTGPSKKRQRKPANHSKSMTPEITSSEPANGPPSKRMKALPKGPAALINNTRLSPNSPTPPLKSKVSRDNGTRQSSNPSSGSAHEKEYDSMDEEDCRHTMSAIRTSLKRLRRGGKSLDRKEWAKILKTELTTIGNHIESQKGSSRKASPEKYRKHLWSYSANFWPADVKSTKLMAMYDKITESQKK
Chain of Protein translocase subunit SecA (Escherichia coli (strain K12)) (P10408 whole entry): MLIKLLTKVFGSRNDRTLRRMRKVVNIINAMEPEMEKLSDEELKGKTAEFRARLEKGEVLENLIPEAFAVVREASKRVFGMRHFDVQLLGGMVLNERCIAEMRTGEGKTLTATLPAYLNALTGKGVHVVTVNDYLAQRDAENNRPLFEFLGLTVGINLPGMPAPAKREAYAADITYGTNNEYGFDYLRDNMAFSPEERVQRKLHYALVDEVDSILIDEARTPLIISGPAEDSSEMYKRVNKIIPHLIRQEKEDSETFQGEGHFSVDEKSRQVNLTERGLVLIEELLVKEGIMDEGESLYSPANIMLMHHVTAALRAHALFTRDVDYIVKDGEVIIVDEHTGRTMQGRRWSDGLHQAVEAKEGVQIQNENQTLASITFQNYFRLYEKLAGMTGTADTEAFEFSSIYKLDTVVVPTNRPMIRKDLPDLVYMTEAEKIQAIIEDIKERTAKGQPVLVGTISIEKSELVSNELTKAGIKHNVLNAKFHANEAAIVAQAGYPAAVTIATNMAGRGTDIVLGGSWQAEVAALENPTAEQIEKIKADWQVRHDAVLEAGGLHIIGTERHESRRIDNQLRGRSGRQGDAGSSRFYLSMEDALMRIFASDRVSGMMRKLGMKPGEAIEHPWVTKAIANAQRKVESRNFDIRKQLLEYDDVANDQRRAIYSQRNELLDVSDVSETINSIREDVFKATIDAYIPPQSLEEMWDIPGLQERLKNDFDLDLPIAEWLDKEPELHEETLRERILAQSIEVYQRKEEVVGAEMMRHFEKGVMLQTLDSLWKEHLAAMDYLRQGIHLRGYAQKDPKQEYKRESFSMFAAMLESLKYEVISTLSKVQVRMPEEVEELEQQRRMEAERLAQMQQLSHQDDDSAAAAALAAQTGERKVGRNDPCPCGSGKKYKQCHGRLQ

`N#Cc1c(F)cccc1N1CCC(NS(=O)(=O)c2cccs2)CC1`: the Percent Effect was 0.0864% in [1]; -11% in [2]; 24.6% in assay [3]; -2.85% in assay [4]; -9.6% in [5]; -0.455% in assay [6]. Moreover, the Percent Effect was 14% in assay [7]; 34.2% in assay [8]; -15.1% in assay [9]; -20% in assay [10]; -4.33% in assay [11].

As to `Cc1nn(C)c(C)c1C1CCCN1C(=O)c1cc[nH]n1` (stereo unspecified), the Percent Effect in assay [1] was -3.64%; in [2], 3.8%; in assay [3] it was 5.29%; in [4], 4%; in [5], -4.41%; in assay [6], -1.07%. The Percent Effect is 5.49% in assay [7]; 10.6% in assay [8]; -1.04% in [9]; 7.59% in assay [10]; 7.31% in assay [11].

Consider `CCc1n[nH]c(C2CN(C(=O)c3cnns3)CCO2)n1` (stereo unspecified), for which the Percent Effect in assay [1] was -3.59%; in assay [2] it was 0%; in assay [3] it was 2.14%; in assay [4], -2.18%; in assay [5], -4.63%; in assay [6] it was -19%. Moreover, the Percent Effect in assay [7] was 2.7%; in assay [8], 15.6%; in [9] it was 1.48%; in assay [10] it was -3.8%; in assay [11], -1.39%.

With `CN1C(=O)CC(C(=O)O)C12CCN(Cc1ccc(Cl)cc1F)CC2` (stereo unspecified), the Percent Effect in assay [1] was -2.86%; in [2], 10.7%; in assay [3] it was -8%; in assay [4], 3.22%; in assay [5], -0.487%; in assay [6] it was 2.6%. Also, the Percent Effect is 10.1% in assay [7]; 10.2% in [8]; 6.01% in assay [9]; 21% in assay [10]; -6.2% in assay [11].

Turning to `Cc1ccc(CCC(=O)N(C)CCN2CCOCC2)c(C)c1`, the Percent Effect in assay [1] is -0.772%; in assay [2], -5.26%; in assay [3], 4.45%; in assay [4], 4.55%; in [5] it was -0.487%; in assay [6], -7.1%. Also, the Percent Effect in assay [7] is 17%; in assay [8], -17.1%; in assay [9] it was 6.38%; in [10], 5.2%; in assay [11], 4.92%.

Turning to `CC(C)(C)N1CC(C(=O)N2CCN(CCc3ccccc3)CC2)CC1=O` (stereo unspecified), the Percent Effect in assay [1] is -1.55%; in assay [2] it was 5.33%; in assay [3] it was -2.2%; in assay [4], 1.39%; in assay [5], -3.6%; in [6] it was 1.56%. For the same compound, the Percent Effect in assay [7] is 17.1%; in assay [8], 32.1%; in [9], 4.92%; in assay [10] it was 11.1%; in assay [11], -6.21%.

For the compound `Cc1oc(-c2nc(C#N)c(N(C)C)o2)cc1S(=O)(=O)N1CCCC1`, the Percent Effect in assay [1] is -3.98%; in assay [2], 4%; in assay [3] it was -2.67%; in [4] it was 8.99%; in assay [5], 2.75%; in [6], -7.92%. In addition, the Percent Effect in assay [7] is 17.2%; in [8], -8.23%; in [9], 1.06%; in assay [10], 10.3%; in [11], -0.712%.

In the case of `COCC(=O)N1CCC(c2noc3nc(C)cc(C(F)(F)F)c23)CC1`, the Percent Effect in [1] is -6.46%; in assay [2], 4.05%; in [3], 9.11%; in assay [4], -5.57%; in assay [5], -2.37%; in assay [6], -7.66%. In addition, the Percent Effect was 13.9% in [7]; 21.4% in assay [8]; -2.15% in [9]; -1.3% in assay [10]; -1.78% in [11].

`O=c1oc(-c2ccc(F)cc2)nn1CN1CCN(C2CCCC2)CC1`: the Percent Effect in assay [1] is -3.25%; in assay [2], 18.2%; in assay [3], 2.12%; in assay [4], -0.647%; in [5] it was -2.25%; in assay [6] it was -3.56%. In addition, the Percent Effect in assay [7] was 7.6%; in assay [8] it was -3.58%; in assay [9], 9.71%; in [10] it was 19.5%; in assay [11], -6.38%.

With `O=C(NCc1ccccc1CN1CCC(O)CC1)Nc1ccncc1`, the Percent Effect was 5.78% in assay [1]; 10.8% in assay [2]; -5.37% in [3]; 6.21% in assay [4]; -5.21% in assay [5]; 0% in assay [6]. Further, the Percent Effect in assay [7] is 16.2%; in [8] it was 28%; in assay [9], 6.88%; in [10], 14.6%; in [11] it was -3.29%.

In the case of `Cc1ccc(C(=O)N2CCO[C@H]3[C@@H](OCc4ccccn4)CC[C@@H]32)o1`, the Percent Effect was -2.21% in assay [1]; 10.4% in assay [2]; -8.74% in [3]; 3.45% in [4]; -4.44% in assay [5]; 11% in assay [6]. Further, the Percent Effect is 12.7% in [7]; 11.5% in [8]; -1.06% in [9]; -8.97% in assay [10]; -6.69% in [11].
